Counter-ions that a name gives are not always drawn. Unmarked numbers belong to inactive results.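 Rule for the calls: active = AUC significantly below DMSO controls by Student t-fit with adjusted P under 0.01; inactive = not significantly reduced.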
Each compound was assayed on Haemophilus parainfluenzae (assay: growth AUC normalised to DMSO control (fraction of control); higher = less growth inhibition, active = hit call of the paper). Conditions: 20 µM.
Method in brief: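 Pathogens passaged twice anaerobically were inoculated at a starting OD578 of 0.01 into pre-reduced mGAM plates with drug at 20 μM and 1% DMSO, sealed with breathable membranes. Haemophilus parainfluenzae medium was supplemented with hemin and NAD. OD578 was read hourly for 24 h, with three biological replicates. Growth-curve AUC was computed by the trapezoidal rule up to the exponential-to-stationary transition and normalised to DMSO controls on the same plate.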

SMILES	growth AUC normalised to DMSO control
CC(C)/N=c1\cc2n(-c3ccc(Cl)cc3)c3ccccc3nc-2cc1Nc1ccc(Cl)cc1 [Clofazimine]	1
CC(=C(CCO)SSCC1CCCO1)N(C=O)Cc1cnc(C)nc1N (stereo in doubt) [Fursultiamine hydrochloride]	0.986
CC/C(=C(\c1ccccc1)c1ccc(OCCN(C)C)cc1)c1ccccc1 [Tamoxifen citrate]	0.997
Cc1cccc(C)c1NC(=O)CN1CCN(CCCC(c2ccc(F)cc2)c2ccc(F)cc2)CC1 [Lidoflazine]	1.02
CNC[C@H](O)[C@@H](O)[C@H](O)[C@H](O)CO [Meglumine]	1.05
CCOCCn1c(N2CCCN(C)CC2)nc2ccccc21 [Emedastine difumarate]	1
CN(C)CCOC(c1ccccc1)c1ccccc1 [Diphenhydramine hydrochloride]	0.992
CN(C)CCOC(=O)COc1ccc(Cl)cc1 [Meclofenoxate hydrochloride]	0.896
CCN(CC)CCCC(C)Nc1ccnc2cc(Cl)ccc12 (centres undefined) [Chloroquine diphosphate]	1.01
CC(CN(C)C)C(C)(O)Cc1ccc(Cl)cc1 (centres undefined) [Clobutinol hydrochloride]	0.963
COc1cc(N)c(Cl)cc1C(=O)NC1CCN(Cc2ccccc2)CC1 [Clebopride maleate]	0.989
CC(N)(Cc1ccc(O)c(O)c1)C(=O)O (centres undefined) [(L) Methyldopa]	1.04
NC1CCN(c2nc3c(cc2F)c(=O)c(C(=O)O)cn3-c2ccc(F)cc2F)C1 (centres undefined) [Tosufloxacin hydrochloride]	0.0424 (active)
O=C(O)c1cn(C2CC2)c2cc(N3CCNCC3)c(F)cc2c1=O [Ciprofloxacin hydrochloride monohydrate]	0.0495 (active)
O=C1Cc2cc(CCN3CCN(c4nsc5ccccc45)CC3)c(Cl)cc2N1 [Ziprasidone  hydrochloride monohydrate]	1.03
CN(C)c1ccc(O)c2c1C[C@H]1C[C@H]3[C@H](N(C)C)C(=O)C(C(N)=O)=C(O)[C@@]3(O)C(=O)C1=C2O [Minocycline hydrochloride]	0.0348 (active)
CCCOc1ccc(C(=O)OCCN(CC)CC)cc1N [Proparacaine hydrochloride]	1.01
Oc1ccc(OCc2ccccc2)cc1 [Monobenzone]	0.902
Clc1ccc(Cn2c(CN3CCCC3)nc3ccccc32)cc1 [Clemizole hydrochloride]	0.982
COc1c(O[C@@H]2O[C@H](CO)[C@@H](O)[C@H](O)[C@H]2O)cc2c(c1OC)-c1ccc(SC)c(=O)cc1[C@@H](NC(C)=O)CC2 [Thiocolchicoside]	0.996

SMILES	growth AUC normalised to DMSO control
CCC1=C(C)CN(C(=O)NCCc2ccc(S(=O)(=O)NC(=O)N[C@H]3CC[C@H](C)CC3)cc2)C1=O [Glimepiride]	1.02
CCN(CC)CCNC(C(=O)OCCC(C)C)c1ccccc1 (centres undefined) [Camylofine chlorhydrate]	0.98
CC(=O)OCC(=O)[C@@]1(OC(C)=O)[C@@H](C)C[C@H]2[C@@H]3C[C@H](F)C4=CC(=O)C=C[C@]4(C)[C@@]3(F)[C@@H](O)C[C@@]21C [Diflorasone Diacetate]	0.953
C[N+](C)(C)CCOC(N)=O [Carbachol chloride]	1.09
COc1ccc(/C=C/C(=O)Nc2ccccc2C(=O)O)cc1OC [Tranilast]	1.01
CC(C)NC[C@@H](O)COc1cccc2ccccc12 [(R) Propranolol hydrochloride]	0.99
COC(=O)Nc1nc2ccc(SC(C)C)cc2[nH]1 [Methiazole]	1.05
CN1CCN2c3ncccc3Cc3ccccc3C2C1 (centres undefined) [Mirtazapine]	1.49
CC(=O)N(CC(O)CN(C(C)=O)c1c(I)c(C(=O)NCC(O)CO)c(I)c(C(=O)NCC(O)CO)c1I)c1c(I)c(C(=O)NCC(O)CO)c(I)c(C(=O)NCC(O)CO)c1I (centres undefined) [Iodixanol]	0.976
Cc1nc2n(c(=O)c1CCN1CCC(c3noc4cc(F)ccc34)CC1)CCCC2 [Risperidone]	1
CC(C)NCC(O)c1ccc(O)c(O)c1 (single isomer, unassigned; (-)) [(-) Isoproterenol hydrochloride]	1.03
CCN1CCC[C@H]1CNC(=O)c1c(O)c(Cl)cc(Cl)c1OC [Raclopride]	0.944
Cc1ccccc1N1C(=O)c2cc(S(N)(=O)=O)c(Cl)cc2NC1C (centres undefined) [Metolazone]	0.966
CNCCC(Oc1ccc(C(F)(F)F)cc1)c1ccccc1 (centres undefined) [Fluoxetine hydrochloride]	1
COC(=O)Nc1nc2cc(C(=O)c3cccs3)ccc2[nH]1 [Nocodazole]	1.03
Cc1c(O)c(=O)n(-c2ccccc2)n1C [Antipyrine, 4-hydroxy]	0.974
COc1cc(C(=O)OCCCN2CCCN(CCCOC(=O)c3cc(OC)c(OC)c(OC)c3)CC2)cc(OC)c1OC [Dilazep dihydrochloride]	0.97
C[C@]12C=CC(=O)C=C1CC[C@H]1[C@@H]3C[C@@H](O)[C@](O)(C(=O)CO)[C@@]3(C)C[C@H](O)[C@@]12F [Triamcinolone]	1.01
Cc1cc(N)c2ccccc2[n+]1CCCCCCCCCC[n+]1c(C)cc(N)c2ccccc21 [Dequalinium dichloride]	0.907

Source: the supplement of paper PMC12350171
